Source: PubChem BioAssay AID485297 (National Center for Advancing Translational Sciences (NCATS), 2010)
Out of some 320,000 compounds screened, about 9,100 (2.8%) were called active. Where a call stands in place of a potency, no number is given. Another 3% or so got no clear call; they are omitted. The sample as a whole holds a higher share of actives than the screen did. Unmarked numbers belong to inactive results. Calls follow the shape of the dose curve; as a rule, active = well fitted activation curve with a large enough effect; inconclusive = small, poorly fitted or top-dose-only effect; inactive = no such curve, though single readings can be large or run the other way.

Assay: qHTS Assay for Rab9 Promoter Activators; also: nearly all actives have a fitted effect of over 60% in size
Conditions: Huh7 Rab9 promoter-luciferase reporter, luminescence, 24 h; series mostly up to 9.22 µM
Summary of the method: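 Luminescence read-out: Huh7 cells stably expressing Rab9-luciferase, treated 24 h with compound at 37 °C, then lysed with luciferase reagent for 10 min at ambient before reading.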
Potency is read from the fitted curve at half-maximal effect.

Row | Structure (SMILES) | Potency | activation, negative = inhibition
1 | NNC(=O)c1cccc(COCC(F)(F)C(F)F)c1 | inactive | –
2 | Clc1ccc(Cc2nnc(-c3cccs3)o2)cc1 | inactive | –
3 | Cc1cccc(C(=O)NCC(=O)OCC(=O)N(C)CC(=O)Nc2ccccc2Cl)c1 | inactive | –
4 | CC(=O)Nc1ccc(SC[C@H](Cc2ccccc2)N2CC[C@@H](C)CCC2=O)cc1 | inactive | –
5 | Clc1cccc(N=C2NN=C(c3ccc4c(c3)OCCO4)CS2)c1 | 3.55 µM (active) | –
6 | O=C1c2cccc(OCC(=O)N3N=C(c4cccs4)CC3c3ccc(F)cc3)c2CCN1Cc1ccccc1 (configuration not stated) | inactive | –
7 | Cc1[nH]n(C)c(=O)c1C(=O)c1c(-c2c(Cl)cccc2Cl)noc1C | inactive | –
8 | CCCc1cc(C(=O)Nc2ccc(Cl)cn2)cs1 | 0.447 µM (active) | –
9 | COc1cc(/C=N/NC(=O)c2ccc(N3CCCC3=O)cc2)ccc1O | 3.98 µM (active) | –
10 | COc1ccc(-c2csc(NC3OC(=O)c4ccccc43)n2)cc1 (configuration not stated) | inactive | –
11 | COc1cccc(CNC(=O)CN2C(=O)NC(Cc3ccccc3)(c3ccccc3)C2=O)c1 (configuration not stated) | inactive | –
12 | CSc1ccccc1N1CCN(CCCCCC(=O)NC2CCCc3ccccc32)CC1 (configuration not stated) | – | -35.3% [at 46.1 µM]
13 | CCN(CC(=O)Nc1ccccc1C(=O)NC1CC1)Cc1cccs1 | inactive | –
14 | CN(C)c1ccnc2sc3c(=O)n(Cc4ccccc4)cnc3c12 | inactive | –
15 | O=C(C[n+]1cc(Br)cc2ccccc21)c1ccc(F)cc1 | inactive | –
16 | CCC(=O)Nc1ccc(C(=O)NNC(=O)c2ccc(Cl)cc2)cc1 | inactive | –
17 | COc1cc(F)c(C2=CC(=O)CC(C)(C)C2)cc1F | inactive | –
18 | Cc1ccccc1C(=O)NC(=S)Nc1ccc(N2CCN(C(=O)c3ccccc3)CC2)cc1 | inactive | –
19 | Cc1ccc2nc(-c3ccc(NC(=O)c4cccnc4)cc3)oc2c1 | 0.199 µM (active) | –
20 | CC(=NCC1CCCO1)c1c(O)[nH]c(=O)[nH]c1=O (configuration not stated) | inactive | –
21 | CCOC(=O)CSc1nccc(N(C)C)c1C#N | inactive | –
22 | Cc1nc(N2CCCCC2)sc1C=O | inactive | –

Row | Structure (SMILES) | Potency | activation, negative = inhibition
23 | c1csc(-c2nc(-c3ccncc3)no2)c1 | 2.51 µM (active) | –
24 | CCS(=O)(=O)C1=NSC2=NC(=O)/C(=C\c3cc(C)n(-c4cccc(OC)c4)c3C)C(=N)N21 | inactive | –
25 | Cc1ccc(SCCSc2ncccn2)cc1 | 2 µM (active) | –
26 | Cc1ccc2cc(/C=N/Nc3ccc(C(=O)O)cc3)c(Cl)nc2c1 | 1.26 µM (active) | –
27 | Cc1ccc(C(=O)Nc2nnc(-c3cccs3)s2)cc1C | 3.55 µM (active) | –
28 | COc1ccc(OCCNC(=O)c2cc(C3CC3)nc3c2cnn3C(C)C)cc1 | inactive | –
29 | O=C(Nc1ccccc1F)c1ccc2c(c1)OCO2 | 2.82 µM (active) | –
30 | O=C(Nc1ccncc1)c1cc2ccccc2o1 | inactive | –
31 | O=C(Nc1cc(Cl)ccc1N1CCOCC1)c1ccc(N2CCCC2=O)cc1 | inactive | –
32 | Cc1ccc(O)c(NC(=O)c2cc(-c3ccco3)on2)c1 | inactive | –
33 | CC(C)c1ccc(NC(=S)NC2CC3C=CC2C3)cc1 (configuration not stated) | 2.82 µM (active) | –
34 | N/C(=N\OC(=O)c1cc(-c2ccccc2)nc2ccccc12)c1ccncc1 | inactive | –
35 | Cc1cc(C)c(S(=O)(=O)N2CCC(C(=O)OCc3c(C)noc3C)CC2)c(C)c1 | inactive | –
36 | O=C(COC(=O)c1c(Cl)cccc1Cl)Nc1cccc(S(=O)(=O)NC2=NCCCCC2)c1 | inactive | –
37 | OCCC1CN(Cc2cccn2-c2nccs2)CCN1CCc1ccccc1 (configuration not stated) | inactive | –
38 | CCN1CCC(=NNC(=O)c2ccc(C)c([N+](=O)[O-])c2)CC1 | inactive | –
39 | O=C(N/N=C/c1ccco1)c1ccc(C(=O)N/N=C/c2ccco2)o1 | inactive | –
40 | CC/C(Cc1ccccc1)=N/NC(=O)CCn1nnc2ccccc21 | inactive | –
41 | COc1ccc(C(=O)NCCNc2ccc([N+](=O)[O-])cn2)cc1 | inactive | –
42 | CN1CCN(S(=O)(=O)c2cccc(C(=O)Nc3sccc3C#N)c2)CC1 | inactive | –
43 | C/C(=N\NC(=O)c1cccnc1)c1ccc(-c2ccccc2)cc1 | inactive | –
44 | CCOC(=O)c1ccc(NC(=O)c2cccnc2)cc1 | inactive | –

Row | Structure (SMILES) | Potency | activation, negative = inhibition
45 | Nc1ccc(Nc2cc(O)c3ncccc3c2)cc1 | inactive | –
46 | O=C(Nc1ccccc1)Nc1nc2ccccc2s1 | 1.12 µM (active) | –
47 | Cc1ccc(-c2nc(-c3ccncc3)no2)c(C)c1 | 2.51 µM (active) | –
48 | C[C@H](OC(=O)n1ccnc1)[C@@H]1O[C@@]2(C)CCC[C@@H]1O2 | inactive | –
49 | CCCCOc1ccc(-c2nnc(-c3ccco3)o2)cc1 | 1.41 µM (active) | –
50 | CN(CC(=O)Nc1ccc(F)c(F)c1F)C(=O)C1CC(=O)N(C2CCCC2)C1 (configuration not stated) | inactive | –
51 | O=C(CSc1ccccc1)Nc1cccc(S(=O)(=O)N2CCOCC2)c1 | inactive | –
52 | Cc1cnc(NC(=O)CSc2c(Cl)cccc2Cl)s1 | inactive | –
53 | Cc1ccc(Nc2ncnc3c2cnn3C)c(C)c1 | inactive | –
54 | C[C@H](NC(=O)c1[nH]cnc1C(=O)Nc1nccs1)c1ccccc1 | inactive | –
55 | Cc1ccc(NC(=O)C(C)Sc2nnc(C3CC3)n2C2CC2)cc1S(=O)(=O)N1CCOCC1 (configuration not stated) | inactive | –
56 | CCN(C(=O)CSc1ncnc2sccc12)c1c(N)n(Cc2ccccc2)c(=O)[nH]c1=O | inactive | –
57 | CC1CCN(C(NC(=O)c2ccco2)C(=O)c2ccccc2)CC1 (configuration not stated) | inactive | –
58 | CC(=O)Cn1cnc2c(cnn2-c2ccccc2)c1=O | inactive | –
59 | O=C(COC(=O)C1(c2ccc(F)cc2)CCCC1)N1CCNC1=O | inactive | –
60 | O=C(CN1CCN(c2ccccc2O)CC1)NC(=O)NCc1ccccc1 | inactive | –
61 | Cc1nn2cc(-c3ccc(Cl)cc3)cnc2c1Br | 1.12 µM (active) | –
62 | Cc1ccc(NC(=O)CN(C)S(=O)(=O)c2cnc[nH]2)cc1C | inactive | –
63 | COc1ccc(NS(=O)(=O)c2cc(NC(=O)CC(=O)c3ccc([N+](=O)[O-])cc3)ccc2C)cc1 | inactive | –
64 | Cc1ccnc(NC(=O)CNC(=O)c2ccccc2)c1 | inactive | –
65 | Cc1nc(NC(=O)c2ccc3c(c2)OCCO3)ccc1Br | 0.562 µM (active) | –
66 | Cc1ccc(C(=O)N/C(=C/c2cccs2)C(=O)NCC2CCCO2)cc1 (configuration not stated) | inactive | –

Row | Structure (SMILES) | Potency | activation, negative = inhibition
67 | O=C(CNS(=O)(=O)c1ccc2ccccc2c1)Nc1ccc(F)c(F)c1F | inactive | –
68 | CC(C)c1nc2cc(C(=O)NC(C)c3cnn(C)c3)ccc2o1 (configuration not stated) | inactive | –
69 | O=C(CNC(=O)c1cccs1)N/N=C/c1cccc(Br)c1 | inactive | –
70 | CCc1ccc(C(=O)N2CCN(S(=O)(=O)c3sc(C(=O)O)c(C)c3C(=O)O)CC2)cc1 | inactive | –
71 | CCN(C(=O)COC(=O)Cc1c(F)cccc1Cl)c1c(N)n(Cc2ccccc2)c(=O)[nH]c1=O | inactive | –
72 | CC(Sc1nnc(-c2cccs2)n1C1CC1)C(=O)NCC1CCCO1 (configuration not stated) | inactive | –
73 | CC1CCN(C(=O)/C(=C\c2ccccc2F)NC(=O)c2ccccc2)CC1 | inactive | –
74 | O=c1c2ccccc2nc2n1C(CSc1ccc(Cl)cc1)CN2 (configuration not stated) | inactive | –
75 | CN(C(=O)CC1C(=O)NCCN1Cc1ccc2ccccc2c1)C1CCOCC1 (configuration not stated) | inactive | –
76 | CN(C)C(CNC(=O)c1ccc(OCc2cn3ccccc3n2)cc1)c1ccco1 (configuration not stated) | inactive | –
77 | CC(C)C(=O)Nc1ccc(C(=O)NNC(=O)c2cccs2)cc1 | inactive | –
78 | Cc1cc2nc(SCCN3CCOCC3)[nH]c2cc1C | 3.55 µM (active) | –
79 | Brc1ccc(-c2csc(N/N=C/c3cccnc3)n2)cc1 | inactive | –
80 | O=C(NCCc1c[nH]c2ccccc12)c1cc2ccccc2oc1=O | 3.98 µM (active) | –
81 | COCCCNc1nc2c(-c3cccc(C)c3)nnn2c2ccc(Cl)cc12 | inactive | –
82 | COC(=O)c1ccc(/C=N\n2c(C)nnc2C)cc1 | inactive | –
83 | CC(NC(=O)COC(=O)c1cc(=O)[nH]c2ccccc12)c1ccccc1 (configuration not stated) | inactive | –
84 | O=C(c1ccc(Cl)cc1)c1cnc(Nc2ccccc2)s1 | 3.98 µM (active) | –
85 | O=C(/C=C/c1ccccc1)Nc1nnc(SCC(=O)c2ccc3ccccc3c2)s1 | inactive | –
86 | CN(c1ccc(O)cc1)c1nc(-c2cccnc2)cs1 | inactive | –
87 | CCOc1cccc(-n2nnnc2-c2ccc(OC)cc2)c1 | inactive | –
88 | O=C(Nc1ccc(NC(=O)c2cccs2)cc1)c1ccc2ccccc2c1 | inactive | –

Row | Structure (SMILES) | Potency | activation, negative = inhibition
89 | O=C(CNS(=O)(=O)c1ccc2c(c1)OCCCO2)N1CCN(c2ccc(F)cc2)CC1 | inactive | –
90 | CN(Cc1ccccc1)S(=O)(=O)c1nnc(NC(=O)c2ccccc2F)s1 | inactive | –
91 | O=C(COC(=O)c1ccccn1)NNC(=O)c1ccc([N+](=O)[O-])cc1 | inactive | –
92 | Clc1ccc(Nc2nc(-c3cccs3)cs2)nc1 | 3.16 µM (active) | –
93 | C(=N/Nc1cc(N2CCOCC2)nc(N2CCOCC2)n1)/c1ccccc1 | inactive | –
94 | COc1cccc(-c2nc(CS(=O)CC(=O)NCc3ccc(F)cc3)c(C)o2)c1 (configuration not stated) | inactive | –
95 | CN(C)c1nnnn1-c1ccc(Cl)cc1 | inactive | –
96 | CCN1/C(=C/C(=S)Nc2ccccc2)Sc2ccccc21 | 2.82 µM (active) | –
97 | COc1cccc(NC(=O)CN(C)C(=O)/C=C/c2cn(-c3ccccc3)nc2-c2cccs2)c1 | inactive | –
98 | Cn1c(CCC(=O)OCC(=O)NCc2ccccc2Cl)nc(=O)c2ccccc21 | inactive | –
99 | CCCCN1C(=O)C(=O)N(CC(=O)Nc2cccc(C(C)=O)c2)C1=O | inactive | –
100 | COc1ccc(C(=O)Nc2ccc(F)cc2F)cc1 | 2.51 µM (active) | –
101 | CCC(=O)c1ccc(OCC(=O)N(CC)CC2COc3ccccc3O2)cc1 (configuration not stated) | inactive | –
102 | COc1ccc(/C=N/Nc2nc3ccccc3c(=O)[nH]2)cc1 | 1.58 µM (active) | –
103 | Cc1ccc(NC(=O)Cn2c(C)csc2=O)cc1 | inactive | –
104 | CCn1c(SCC(=O)NCC2CCCO2)nc2ccccc21 (configuration not stated) | inactive | –
105 | CC(=O)C[C@@H](O)CC(=O)[C@H]1OC(=O)CCCCCCc2ccccc21 | inactive | –
106 | COc1ccc(C(=O)Nc2ccccc2C(=O)NCc2ccco2)cc1 | inactive | –
107 | COCCn1c(C)cc(C(=O)COC(=O)CNC(=O)c2ccco2)c1C | inactive | –
